Among all 310,000 compounds or so, about 14,000 (4.5%) showed an effect of 50% or more. The effect is printed as a negative number. The entries come from a sample that favours strong results as a whole.
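Further: peak tail current of the secondary pulse compared with the same well before compound.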

For this test, the target named is human ether-à-go-go-related gene (hERG) potassium channel (human, UniProt Q12809). Put plainly: primary screen, population patch clamp on CHO cells stably expressing hERG; higher = less effect of the substance.
Chain of human ether-à-go-go-related gene (hERG) potassium channel (Q12809 whole entry, looked up): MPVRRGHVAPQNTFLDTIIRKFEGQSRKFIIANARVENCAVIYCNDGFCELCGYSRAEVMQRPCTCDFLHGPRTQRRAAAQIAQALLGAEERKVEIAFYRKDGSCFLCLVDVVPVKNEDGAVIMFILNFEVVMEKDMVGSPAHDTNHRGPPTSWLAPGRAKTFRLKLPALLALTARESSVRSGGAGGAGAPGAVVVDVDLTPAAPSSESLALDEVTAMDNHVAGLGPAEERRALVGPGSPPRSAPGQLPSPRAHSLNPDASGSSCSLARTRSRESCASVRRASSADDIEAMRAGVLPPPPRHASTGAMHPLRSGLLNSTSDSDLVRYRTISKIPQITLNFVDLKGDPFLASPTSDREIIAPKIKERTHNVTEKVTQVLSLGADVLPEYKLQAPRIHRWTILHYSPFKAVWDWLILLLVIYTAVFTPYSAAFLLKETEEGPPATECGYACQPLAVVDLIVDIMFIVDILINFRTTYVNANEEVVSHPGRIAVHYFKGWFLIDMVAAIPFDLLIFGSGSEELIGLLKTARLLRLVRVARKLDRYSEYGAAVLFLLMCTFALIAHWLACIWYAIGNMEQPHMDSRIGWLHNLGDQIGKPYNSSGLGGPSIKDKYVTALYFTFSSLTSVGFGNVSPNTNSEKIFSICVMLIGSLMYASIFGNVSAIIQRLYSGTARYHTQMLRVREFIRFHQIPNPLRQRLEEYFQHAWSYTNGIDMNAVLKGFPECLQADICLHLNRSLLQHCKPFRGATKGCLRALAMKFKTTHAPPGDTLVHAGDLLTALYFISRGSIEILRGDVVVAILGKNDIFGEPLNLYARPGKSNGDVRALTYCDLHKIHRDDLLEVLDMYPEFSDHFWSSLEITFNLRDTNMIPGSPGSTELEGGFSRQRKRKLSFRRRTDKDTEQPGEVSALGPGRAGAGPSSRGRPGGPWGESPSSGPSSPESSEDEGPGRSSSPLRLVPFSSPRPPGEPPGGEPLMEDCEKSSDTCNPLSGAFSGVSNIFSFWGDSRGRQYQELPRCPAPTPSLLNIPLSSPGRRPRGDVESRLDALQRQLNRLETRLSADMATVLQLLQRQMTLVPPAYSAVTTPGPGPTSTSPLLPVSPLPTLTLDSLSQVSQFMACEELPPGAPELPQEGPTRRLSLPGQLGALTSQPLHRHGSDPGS
For `COc1ccc(C(=O)Nc2nc3c(s2)CCCC3)cc1S(=O)(=O)N1CCCc2ccccc21`, the “hERG current change (%, negative = inhibition) at 10uM” value worked out at -2.36%.
The result for `COc1ccccc1CNC(=O)CCc1cn(C)c2ccccc12` reads -2.68%; that for `O=c1[nH]c(=S)n(C2CC2)c(O)c1C=NCC1CCCO1` (stereo not shown), -6.97%.
For `O=C(c1c[nH]c2ccc(S(=O)(=O)N3CCOCC3)cc2c1=O)N1CCC2(CC1)OCCO2`, the “hERG current change (%, negative = inhibition) at 10uM” value is listed as 23.7%.
The result for `COc1cccc(-c2nnc(SCC(=O)Nc3ccc(OC)c(OC)c3)n2N)c1` reads 14.3%; that for `CCCc1nc2oc3cc(OC)ccc3c(=O)c2c(=O)n1CCc1ccccc1`, -38.3%.
With `CCOC(=O)c1c(CN2CCOCC2)n(-c2ccccc2)c2cc(Br)c(O)cc12.Cl`, the “hERG current change (%, negative = inhibition) at 10uM” value is listed as -7.35%.
Regarding `CCCCn1c(N)c(C(=O)NCCN2CCOCC2)c2nc3ccccc3nc21`, the “hERG current change (%, negative = inhibition) at 10uM” value is given as -64.1%.
The result for `COc1ccccc1NS(=O)(=O)NC(=O)c1cn(C)c2ccccc12` reads 16.8%; that for `CCOc1ccc(Nc2oc(-c3ccc(Cl)cc3)nc2C#N)cc1`, 9.08%.
The value for `Cc1ccccc1NC(=O)/C(C#N)=C\c1cccnc1` was -16.3%.
The result for `Cc1c(CCOC(=O)CC23CC4CC(CC(C)(C4)C2)C3)sc[n+]1CC(=O)c1ccccc1.[Br-]` reads -56.8%.
On to `CC(Sc1nncn1C)C(=O)Nc1ccccc1-c1ccccc1` (stereo not shown), for which the “hERG current change (%, negative = inhibition) at 10uM” value is recorded as 8.27%.
In the case of `Cc1ccc(NC(=S)N(CCN2CCOCC2)Cc2ccccc2F)cc1Cl`, the “hERG current change (%, negative = inhibition) at 10uM” value turned out to be -12.3%.
For `CCOC(=O)c1[nH]c2ccc(OCC)cc2c1NC(=O)CN1CCN(c2ccccc2)CC1`, the “hERG current change (%, negative = inhibition) at 10uM” value is on record as 17.9%.
In the case of `Cc1ccc(NC(=O)c2nc[nH]c2C(=O)N2CCN(c3ccccc3)CC2)cc1`, the “hERG current change (%, negative = inhibition) at 10uM” value is reported as 8.53%.
As for `O=C(NC1CCCN(Cc2ccc(Cl)cc2)C1)c1cnc2ccccn2c1=O` (stereo not shown), the “hERG current change (%, negative = inhibition) at 10uM” value came to -21.8%.
As for `CCN(CC)C(=N)/C(C#N)=N/Nc1ccccc1`, the “hERG current change (%, negative = inhibition) at 10uM” value is on record as -15.7%.
Take `O=C1Nc2ccc(Br)cc2C(c2ccc(Cl)cc2)=NC1O` (stereo not shown): the “hERG current change (%, negative = inhibition) at 10uM” value was -56.5%.
The value for `Cc1ccc2c(ccc[n+]2CC(=O)c2ccccc2)c1.[Br-]` was -13.1%; that for `O=C(COc1ccc2ccccc2c1)Nc1ccc2c3c(cccc13)CC2` was 3.91%.
The value for `COc1ccc(-n2c(Cc3cccn3C)nnc2SCC(=O)Nc2ccccc2F)cc1` was -53.7%.
Consider `Nc1nc2ccccc2n1/N=C/c1ccc(-c2ccccc2)o1`, for which the “hERG current change (%, negative = inhibition) at 10uM” value is given as -11.8%.
In the case of `COc1ccc(NC(C)=O)cc1S(=O)(=O)N(C)Cc1c(C)nn(-c2ccccc2)c1C`, the “hERG current change (%, negative = inhibition) at 10uM” value is recorded as -13%.
Take `O=C(COC(=O)c1ccco1)NCc1cccs1`: the “hERG current change (%, negative = inhibition) at 10uM” value is on record as 12.4%.
In the case of `O=C(NC1CCCc2ccccc21)c1ccc([N+](=O)[O-])cc1` (stereo not shown), the “hERG current change (%, negative = inhibition) at 10uM” value is -53.4%.
With `COCCN1C(=O)C(=O)/C(=C(/O)c2ccc(S(=O)(=O)N3CCOCC3)cc2)C1c1ccc(O)cc1` (stereo not shown), the “hERG current change (%, negative = inhibition) at 10uM” value is recorded as 3.78%.
The value for `COc1ccc(CCn2c(C)cc(C(=O)CSc3nnnn3C)c2C)cc1` was 0.08%; that for `CCOc1ccccc1C(=O)Nc1nnc(C(C)C)s1` was -1.92%; that for `CC1CCN(C(=O)COc2cccc3c2CCN(Cc2ccccc2)C3=O)CC1` was -36%.
Take `CCN1CCN(CC(=O)Nc2cc(C(F)(F)F)ccc2OCCOC)CC1.O=C(O)C(=O)O`: the “hERG current change (%, negative = inhibition) at 10uM” value is recorded as -75.4%.
The result for `O=C(Nc1ccccc1)N1CCCN(c2nccc(C(F)(F)F)n2)CC1` reads -5.36%; that for `CCOCCCNC(=O)c1cc(Cl)c(NC(=O)C2=C(C)OCCS2)cc1OC`, -9.78%.
For `Cc1ccc(S(=O)(=O)N(C)C)cc1NC(=O)C1CCCC1`, the “hERG current change (%, negative = inhibition) at 10uM” value turned out to be 2.05%.
The value for `CC1CCCC(NCC(O)COC(c2ccc(F)cc2)c2ccc(F)cc2)C1C` (stereo not shown) was -71.6%; that for `O=C(Nc1ccccn1)C1(c2cccs2)CCOCC1` was 8.48%.
As for `O=C1CCC(C(=O)N(Cc2ccco2)C2(C(=O)NC3CCCC3)CCCCC2)N1` (stereo not shown), the “hERG current change (%, negative = inhibition) at 10uM” value is 13.4%.
The result for `O=[N+]([O-])c1cccc(N/N=C/c2cccc(O)c2O)c1` reads 16.7%; that for `CS(=O)(=O)NC1CCN(Cc2ccccc2)CC1`, -2.95%; that for `Cc1cccc(CSc2ccc3nnc(-c4cccnc4)n3n2)c1`, -66.5%.
The value for `CN(Cc1ccc(F)cc1)C(=O)c1cccc(OC2CCN(C3CCCC3)CC2)c1` was -61%; that for `Cc1ccc(N2C(=O)C3C(C2=O)C(C(=O)c2ccc(Cl)cc2)N2CCCC32)cc1` (stereo not shown) was 2.31%.
The result for `CCOc1ccc(S(=O)(=O)n2nnc3ccccc32)cc1C` reads 14.6%.
For the compound `CCOC(=O)C1CCN(Cc2ccc(OC)c(OCc3ccccc3)c2)CC1`, the “hERG current change (%, negative = inhibition) at 10uM” value is recorded as -38.3%.
The value for `O=C1CCN(CCCc2ccccc2)CCN1[C@H](CO)c1ccccc1` was -29.7%; that for `COc1cc(OC)nc(Oc2ccccc2C(=O)Oc2ccc(C)cc2)n1` was -25.1%; that for `COc1ccc(/C=C/C(=O)C2CC2)cc1Cn1nc(C)c([N+](=O)[O-])c1C` was -14.6%.
The value for `Cc1ccc(N2C(=O)CC(Sc3nc(-c4ccccc4)c4cc(Cl)ccc4n3)C2=O)c(C)c1` (stereo not shown) was 3.36%; that for `O=C(COc1ccccc1Cl)NCCCNC(=O)c1ccco1` was 2.17%.
The result for `O=C(NCc1ccccn1)/C(=C/c1ccco1)NC(=O)c1ccccc1` reads -10%.
Turning to `CCCCCCNS(=O)(=O)c1ccc(Cl)s1`, the “hERG current change (%, negative = inhibition) at 10uM” value was -12.9%.
For `O=C(N/C(=C/c1ccccc1)C(=O)N1CCCCCC1)c1ccccc1`, the “hERG current change (%, negative = inhibition) at 10uM” value is reported as -12.4%.
The value for `O=C(NCc1ccco1)C1CCN(C(=O)c2ccc([N+](=O)[O-])cc2)CC1` was -53%.
The value for `CC12CCC(=O)N1C(C(=O)Nc1cccc(S(=O)(=O)N3CCCCC3)c1)CS2` (stereo not shown) was -43.9%; that for `Cc1ccc(C(=O)NCc2ccco2)cc1S(=O)(=O)N1CCCCC1` was -18.6%; that for `CCOC(=O)c1c(NC(=O)c2ccccc2C(=O)O)sc2c1CCCC2` was 18%.
As to `O=C(COC(=O)C1CCN(S(=O)(=O)c2ccccc2C(F)(F)F)CC1)NCc1ccc(F)cc1`, the “hERG current change (%, negative = inhibition) at 10uM” value is -8.33%.
The result for `O=C(CSc1nnc(-c2ccncc2)o1)Nc1ccccc1C(F)(F)F` reads -0.412%; that for `CCCCN(C)CCNC(=O)CCn1nc(-c2ccc(C)cc2)ccc1=O`, -83.4%; that for `O=[N+]([O-])c1ccc(C2=CSC3=NCCN23)cc1`, -32.9%.
The value for `CCc1ccc(NC(=S)NC2CCN(Cc3ccccc3)CC2)cc1` was -36.9%; that for `CC(C)CC(=O)Nc1c(C(=O)N2CCN(Cc3ccccc3)CC2)oc2ccccc12` was -20.9%.
For the compound `O=C(NCCNC(=O)c1cnccn1)c1ccc(Cl)c(Cl)c1`, the “hERG current change (%, negative = inhibition) at 10uM” value is recorded as -13.3%.
The value for `Cc1ccccc1OCC(=O)NCCS(=O)(=O)N1CCN(c2ccc(F)cc2)CC1` was -66.6%.
The result for `CCOC(=O)c1cc(CC)sc1NC(=O)CN1CCN(C(=O)C2CCCO2)CC1` (stereo not shown) reads -65.9%; that for `O=C(CN1C(=O)/C(=C/c2cccc(Br)c2)SC1=S)NCCCN1CCOCC1`, 5.42%.
In the case of `NC(=O)c1ccc(Oc2ccc(Cl)cc2)c([N+](=O)[O-])c1`, the “hERG current change (%, negative = inhibition) at 10uM” value is on record as 12.6%.
For the compound `O=c1[nH]c2ccccc2c2nc(-c3cccc(S(=O)(=O)N4CCCC4)c3)nn12`, the “hERG current change (%, negative = inhibition) at 10uM” value is 21.2%.
The value for `CCOC(=O)c1cnn(-c2ccccc2)c1-n1cccc1` was -8.27%; that for `Cn1nccc1C(=O)N(CCN1CCCCC1)CC1CCCN(C2CCCC2)C1` (stereo not shown) was -2.29%.
The value for `COc1cc(CN2CCCC(C(=O)c3sccc3C)C2)cc(OC)c1O` (stereo not shown) was -47.8%; that for `O=C(CSc1nnc(-c2ccco2)n1CC1CCCO1)NC1CCCC1` (stereo not shown) was -4.75%; that for `COc1cc2c(cc1OC)C(c1ccccc1)N(C(=O)c1cccc(S(C)(=O)=O)c1)CC2` (stereo not shown) was -24%.
The result for `O=C(Nc1cccc(Cl)c1)OC1CCCCc2cccnc21` (stereo not shown) reads 4.75%.
For `COc1cc(C(=O)N/N=C/c2sc(N3CCOCC3)nc2-c2ccccc2)cc(OC)c1OC`, the “hERG current change (%, negative = inhibition) at 10uM” value was 3.33%.
On to `COc1cccc(-c2nn3c(-c4cc(C)[nH]n4)nnc3s2)c1`, for which the “hERG current change (%, negative = inhibition) at 10uM” value is given as -57.5%.
The result for `Cn1c(=O)n(C)c2cc([N+](=O)[O-])c(N3CCN(C(=O)c4ccccc4)CC3)cc21` reads -36.1%; that for `O=C(C1CCCN(Cc2ccccc2F)C1)N1CCc2ccccc2C1.O=C(O)C(=O)O` (stereo not shown), -22.6%; that for `CCc1nc(SCC(=O)Nc2nnc(CC)s2)c2c(=O)n(C)c(=O)n(C)c2n1`, 4.23%.
`Cc1nc2c3ccccc3nc(NNC(=O)CCC(=O)N3CCN(c4ccc(F)cc4)CC3)n2n1`: the “hERG current change (%, negative = inhibition) at 10uM” value was -53.2%.
In the case of `Cc1ccc(OCC(O)CN2CCN(Cc3ccc4c(c3)OCO4)CC2)c(C)c1.Cl` (stereo not shown), the “hERG current change (%, negative = inhibition) at 10uM” value is reported as -57.1%.
For the compound `Cc1cc(C(=O)CSc2cccc[n+]2[O-])c(C)n1-c1ccc(OC(F)F)cc1`, the “hERG current change (%, negative = inhibition) at 10uM” value is recorded as -61.9%.
The value for `NS(=O)(=O)c1ccc(NC(=O)CSc2nnc(-c3ccc(O)cc3)o2)cc1` was 25.1%.
Consider `N=c1c(-c2nc3ccccc3[nH]2)cc(C(=O)c2ccco2)nn1-c1ccccc1`, for which the “hERG current change (%, negative = inhibition) at 10uM” value is -59.5%.
The result for `COc1ccc(OC)c(Nc2nc(C)nc3c2oc2ccccc23)c1` reads 5.02%; that for `CCOC(=O)C1=NN(C(=O)c2ccc(OC)cc2)C(O)(c2ccc(Cl)cc2)C1` (stereo not shown), -75.5%; that for `c1ccc(-c2ccccc2OCCCCn2ccnc2)cc1`, -26.4%.
Consider `CC(C)(C)C(=O)N1CCN(c2ncccc2C(F)(F)F)CC1`, for which the “hERG current change (%, negative = inhibition) at 10uM” value is recorded as 1.88%.

For the origin of these results see article PMC4336329 (PLoS ONE, 2015).
